Test results reported in ChEMBL document CHEMBL3988442, “University of Dundee, Small-Polar-MMV Screening Library” (2021).
Out of some 66,000 compounds screened, about 960 (1.5%) showed an effect of 50% or more. The entries come from a sample that favours strong results as a whole.

Tested on: Trypanosoma brucei
Assay: Trypanosoma brucei 72 hour study
Type: functional, organism-based
Design: scale not given: in the data most compounds retested in dose-response had high values

## CCOCCC(=O)N1CCc2cccc(S(=O)(=O)N3CCOCC3)c2C1
30 µM, 30.03 µM
  Percent Effect: -15.51%

## CS(=O)(=O)c1ccccc1NCc1ccc(Cn2ccnc2)cc1
30 µM, 30.03 µM
  Percent Effect: -15.33%

## CN(Cc1ccccn1)C1CC2(CCN(Cc3cccnc3)CC2)C1.O=C(O)C(F)(F)F.O=C(O)C(F)(F)F.O=C(O)C(F)(F)F
30 µM, 30.03 µM
  Percent Effect: -16.66%

## CNCc1ccc(OCc2ccc3c(c2)OCCO3)cc1.Cl
30 µM, 30.03 µM
  Percent Effect: -35.77%

## CCNCc1ccc(OCc2ccc3c(c2)OCCO3)cc1.Cl
30 µM, 30.03 µM
  Percent Effect: -18.34%

## CCCNCc1ccc(OCc2ccc3c(c2)OCCO3)cc1.Cl
30 µM, 30.03 µM
  Percent Effect: 56.18%

## Cc1c(C(=O)N2CCCC(n3cccn3)C2)nnn1-c1ccccc1 (stereo not given)
10 µM
  Percent Effect: -41.06%
30.3 µM, […]
  Percent Effect: -3.586%

## CNC(=O)CN1CCCC12CCN(Cc1c[nH]cn1)CC2.O=C(O)C(F)(F)F.O=C(O)C(F)(F)F
30 µM, 30.03 µM
  Percent Effect: -41.63%

## Cc1ccc(-c2ccc(CC3NCCN(C)C3=O)cc2)cc1.Cl (stereo not given)
30.3 µM, […]
  Percent Effect: -13.76%

## COc1ccc(CN2CCn3c(CO)nnc3C2)cc1CN1CCCC1.O=C(O)CC(O)(CC(=O)O)C(=O)O
30.3 µM, […]
  Percent Effect: -29.63%

## Cc1c(Br)cc2c(c1C)OCC(N(C)C)C2=O (stereo not given)
30.3 µM, […]
  Percent Effect: 0.8254%

## Cc1cc(C)c(-c2nc(-c3c(C)ncc4c3CCNC4)no2)o1
30 µM, 30.03 µM
  Percent Effect: -0.4206%

## Cc1nn(C)c2nc(-c3ccccn3)nc(NC[C@@H]3CCCO3)c12
30 µM, 30.03 µM
  Percent Effect: -82.13%

## CC(=O)NCc1nc(CCOc2ccc(Cl)cc2)no1
30 µM, 30.03 µM
  Percent Effect: -81.13%

## CN(C)C(=O)N1CCC2(CC1)CCN(Cc1ccccn1)C2=O.O=C(O)C(F)(F)F
30 µM, 30.03 µM
  Percent Effect: 7.411%

## CCS(=O)(=O)c1ccccc1N1CCC(NC(=O)c2ccc[nH]2)CC1
30 µM, 30.03 µM
  Percent Effect: 54.24%

## CN(C)c1cccc(C2CCCN2Cc2nnnn2C2CC2)c1 (stereo not given)
30 µM, 30.03 µM
  Percent Effect: -5.59%

## Cc1cc(C)nc(N2CCc3ccc(OC(F)F)cc3C2)n1
30.3 µM, […]
  Percent Effect: 70.84%

## COCc1cc(CNC(=O)c2cc(NC(C)=O)ccc2Cl)n[nH]1
30 µM, 30.03 µM
  Percent Effect: -15.93%

## Fc1ccc(N2CCCN(c3ccc(Cn4ccnc4)cn3)CC2)cc1
30 µM, 30.03 µM
  Percent Effect: -16.3%

## Cc1ccc2c(c1)C(NCc1ccccn1)CC2 (stereo not given)
30 µM, 30.03 µM
  Percent Effect: 31.05%

## COc1ccc(CN2CCC3(CCCN(c4ncc(F)cn4)C3)C2)cc1.O=C(O)C(F)(F)F (stereo not given)
30 µM, 30.03 µM
  Percent Effect: 46.33%

## CC(C)n1ccnc1C1CCCN(c2ccnc3ccccc23)C1 (stereo not given)
30 µM, 30.03 µM
  Percent Effect: 44.45%

## CNc1ncc2c(n1)CN(C1CCCC1)C2=O
30.3 µM, […]
  Percent Effect: -26.22%

## COc1ccc(NC(=O)CCc2c(C)nc3cc(O)nn3c2C)cn1
30 µM, 30.03 µM
  Percent Effect: 73.91%

## CC(C)c1n[nH]c(C2CN(C(=O)Cn3ccccc3=O)CCO2)n1 (stereo not given)
30.3 µM, […]
  Percent Effect: 9.582%

## O=C(O)c1ccccc1-c1c(-c2ccccc2)ncn1CC1CCCO1 (stereo not given)
30 µM, 30.03 µM
  Percent Effect: -42.19%

## COc1cccc(Nc2nc(C3CCCNC3)c3sc(C)c(C)n23)c1.Cl (stereo not given)
30.3 µM, […]
  Percent Effect: 2.239%

## CCc1c(C)nn2c(O)cc(C3CCN(C(=O)c4cnn(C)c4)C3)nc12 (stereo not given)
30.3 µM, […]
  Percent Effect: -13.28%

## CCN1CC[C@@]2(C(=O)Nc3ccccc3)CCN(S(C)(=O)=O)CC[C@@H]12.O=C(O)C(F)(F)F
30 µM, 30.03 µM
  Percent Effect: -16.54%

## COc1ccc(CN(Cc2c[nH]cn2)CC2CCCO2)c(OC)c1.O=C(O)CC(O)(CC(=O)O)C(=O)O (stereo not given)
30.3 µM, […]
  Percent Effect: 4.059%

## CCc1ccc(C(O)CN2CCN(c3cccc(OC)c3)CC2)cc1 (stereo not given)
30 µM, 30.03 µM
  Percent Effect: -8.228%

## CCC(=O)NCC(c1ccc(SC)cc1)N1CCc2sccc2C1 (stereo not given)
30.3 µM, […]
  Percent Effect: -2.044%

## Cc1ccccc1C(=O)N1CCOCC1CN(C)C.O=CO (stereo not given)
30.3 µM, […]
  Percent Effect: 13.8%

## CN(C)C(=O)CN1CCc2ncnc(NC3CCC3)c2CC1.O=C(O)C(F)(F)F
30.3 µM, […]
  Percent Effect: -31.13%

## CNC(=O)c1ccc(C2CCCN(C(=O)c3sc(C)nc3C)C2)nc1 (stereo not given)
30.3 µM, […]
  Percent Effect: -1.908%

## FC(F)(F)c1cccc(OC2CCN(Cc3ncc[nH]3)CC2)c1
30 µM, 30.03 µM
  Percent Effect: -13.87%

## COc1cccc(C(=O)N2CCc3nc(C4CCCN4)ncc3C2)c1.Cl (stereo not given)
30.3 µM, […]
  Percent Effect: -17.69%

## CN(C)S(=O)(=O)c1ccc(-c2nc(C#N)c(NC(C)(C)C)o2)o1.Cl
30 µM, 30.03 µM
  Percent Effect: 94.64%

## Cn1ncc2c1CCCC2NCc1cccnc1 (stereo not given)
30 µM, 30.03 µM
  Percent Effect: -8.249%

## O=C(NCc1cccs1)[C@H]1CC[C@@H]2[C@@H](CCN2C2CCC2)O1.O=C(O)C(F)(F)F
30 µM, 30.03 µM
  Percent Effect: -12.3%

## CCn1nnc2c1C(COCCN(C)C)CN(Cc1ccc(C)s1)C2.O=C(O)C(F)(F)F.O=C(O)C(F)(F)F (stereo not given)
30.3 µM, […]
  Percent Effect: -26.69%

## CCNC(=O)NCCc1csc(N2CCCC2)n1
30 µM, 30.03 µM
  Percent Effect: -10.34%

## COc1cccc(-c2noc(-c3ccc(NCC4CC4)nc3)n2)c1OC
30 µM, 30.03 µM
  Percent Effect: 64.24%

## CCN1CCN2CCCN(S(=O)(=O)c3ccc(S(C)(=O)=O)cc3)C2C1=O (stereo not given)
30.3 µM, […]
  Percent Effect: 30.28%

## COc1cc(C2Nc3cc(Cl)ccc3C3=NCCN32)cc(OC)c1OC (stereo not given)
30.3 µM, […]
  Percent Effect: 19.53%

## Cc1ccc(C)c(NC(=O)N2C[C@H](N(C)C)C[C@H]2CO)c1
30 µM, 30.03 µM
  Percent Effect: -61.25%

## CC1CCC(N2Cc3nc(N)ncc3C2=O)CC1 (stereo not given)
30.3 µM, […]
  Percent Effect: 59%

## Cc1ccccc1SC1CCN(C(=O)[C@H]2[C@@H]3CNC[C@@H]32)CC1
30.3 µM, […]
  Percent Effect: 52.77%

## CCn1ncc2c1C(COCC1CC1)CN(C(=O)c1ccncn1)C2.O=C(O)C(F)(F)F (stereo not given)
30 µM, 30.03 µM
  Percent Effect: -0.6882%

## COC(=O)C(CCSC)NC(=O)Cc1c(C)nn(-c2ccccc2)c1C (stereo not given)
30.3 µM, […]
  Percent Effect: 100.4%

## CC(C)n1c(=O)nc2n1C(=O)N(c1ccccc1)C2
30 µM, 30.03 µM
  Percent Effect: 14.82%

## Cl.Cn1ccnc1CNC(=O)c1cncc(C2CCNCC2)n1
30.3 µM, […]
  Percent Effect: -8.849%

## CCn1cc(NC(=O)C(C)n2ncc(Cl)c2C)c(C(=O)NC)n1 (stereo not given)
30 µM, 30.03 µM
  Percent Effect: -19.95%

## Cn1c(CN2CCN(CC3CCCO3)CC2)nc2ccccc21 (stereo not given)
30.3 µM, […]
  Percent Effect: -39.6%

## Cc1ccc(NC2CCN(C(=O)c3ccsc3)CC2)nn1
30 µM, 30.03 µM
  Percent Effect: -24.89%

## Cn1nc(C(=O)NCc2cccs2)c2c1CCS(=O)(=O)C2
30.3 µM, […]
  Percent Effect: -10.45%

## CCO[C@H]1CO[C@@]2(CCCN(S(=O)(=O)c3cccnc3)C2)C1.O=C(O)C(F)(F)F
30 µM, 30.03 µM
  Percent Effect: 23.98%

## CCCc1nc(NCC(=O)N2CCOCC2)c2c(n1)c(C)nn2CC
30.3 µM, […]
  Percent Effect: -24.9%

## Cn1cnnc1S(=O)(=O)C1CCN(S(=O)(=O)c2ccc(F)c(Cl)c2)CC1
30 µM, 30.03 µM
  Percent Effect: 73.39%

## O=C1NCC2(CCCN(CCc3ccccc3)C2)Oc2ccccc21 (stereo not given)
30.3 µM, […]
  Percent Effect: -38.35%

## CCC(C)Oc1ccc(CNCCc2c[nH]cn2)cc1Cl (stereo not given)
30 µM, 30.03 µM
  Percent Effect: -7.702%

## CC(C)c1ncc(-c2cc(C3CCC3)nc(N)c2C#N)cn1
30 µM, 30.03 µM
  Percent Effect: 17.32%

## CC(NC(=O)NCCCN1CCCCCC1=O)c1nncn1C (stereo not given)
30.3 µM, […]
  Percent Effect: -29.33%

## CCOc1ccc(C(=O)N2CCCC(c3nccn3C)C2)cc1OCC (stereo not given)
30 µM, 30.03 µM
  Percent Effect: -33.07%

## COc1ccc(C)cc1S(=O)(=O)NCC(c1cccn1C)N(C)C (stereo not given)
30 µM, 30.03 µM
  Percent Effect: -85.17%

## CCOCC1CN(C(=O)Cc2ccccn2)Cc2cnn(C)c21.O=C(O)C(F)(F)F.O=C(O)C(F)(F)F (stereo not given)
30.3 µM, […]
  Percent Effect: -7.447%

## Cc1nc(CCNC(=O)C(N)c2c(C)n[nH]c2C)sc1C (stereo not given)
30.3 µM, […]
  Percent Effect: -1.575%

## Cc1nc(CN2CCCC(C)(CO)C2)no1 (stereo not given)
30 µM, 30.03 µM
  Percent Effect: -41.91%

## COc1ccccc1CNc1ncc(-c2cc(C)no2)c(C(C)C)n1
30.3 µM, […]
  Percent Effect: -4.15%

## CN(C)C[C@@H]1CCC[C@@H]2CN(c3nccc(C(F)(F)F)n3)C[C@@H]21.O=C(O)C(F)(F)F
30.3 µM, […]
  Percent Effect: 99.5%

## Cc1cc(-c2cnc(NCc3ccc4c(c3)OCO4)nc2C(C)C)on1
30.3 µM, […]
  Percent Effect: 70.78%

## O=C(CN1C[C@H]2C[C@H](OCc3ccccc3)C[C@H]2C1)N1CCOCC1
30.3 µM, […]
  Percent Effect: -15.88%

## O=C(CCc1cccs1)N1CCc2[nH]nc(COc3ccccc3)c2C1
30 µM, 30.03 µM
  Percent Effect: 68.24%

## COCCOc1ccc(C(=O)N2CCCC(n3cncn3)C2)cn1 (stereo not given)
30.3 µM, […]
  Percent Effect: -14.96%

## Cl.OC1(c2ccc(F)cc2)CCN(Cc2ccccc2N2CCCC2)CC1
30.3 µM, […]
  Percent Effect: -34.29%

## CO[C@H]1CCN(c2nnc(C)s2)C[C@@H]1Cc1ccccc1.O=C(O)C(F)(F)F
30.3 µM, […]
  Percent Effect: 12.72%

## CN(CCO)CC1COCCN1C(=O)C1(c2cccs2)CCCC1.O=CO (stereo not given)
30.3 µM, […]
  Percent Effect: 95.25%

## O=C(O)C1CCCN1c1nc(-c2ccc(Cl)c(Cl)c2)cc(C(F)(F)F)n1 (stereo not given)
30 µM, 30.03 µM
  Percent Effect: -7.275%

## Cc1cc2c(=O)n3c(nc2s1)CCN(Cc1[nH]cnc1C)CC3.Cl
30.3 µM, […]
  Percent Effect: -2.938%

## COc1cc(C(=O)NCC2(N(C)C)CCN(C)CC2)c2ccccc2n1
30.3 µM, […]
  Percent Effect: -18.58%

## C[C@@H]1CN(Cc2cccnc2)C[C@]12CCN(CCN1CCCC1)C2=O.O=C(O)C(F)(F)F.O=C(O)C(F)(F)F.O=C(O)C(F)(F)F
30.3 µM, […]
  Percent Effect: -30.87%

## Cc1cc(NC(=O)N2CCOC(C(N)=O)C2)ccc1Br (stereo not given)
30 µM, 30.03 µM
  Percent Effect: -3.776%

## c1cc(N2CCC(CN3CCOCC3)CC2)c2sccc2n1
30 µM, 30.03 µM
  Percent Effect: -9.098%
